TSHR agonist = activates the human thyroid stimulating hormone receptor | P16473 | HEK293-CNG-TSHR cells (CNG channel as cAMP sensor), membrane potential dye, cAMP | Potency, µM (highest dose often 57.1 µM), for inactives: at the top dose activation, hits mostly activators | 73,000 compounds, 0.48% hits; active = well fitted activation curve with a large enough effect in the main read-out, with a control signal flat, not every such curve was filed as active; inconclusive = small, poorly fitted or top-dose-only effect, or a change in a side signal; inactive = no such curve, though single readings can be large or run the other way; % of control where 0% means no effect;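 also: the control signal comes from parental cells without the receptor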
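HEK 293 cells stably expressing TSHR and a cAMP-gated CNG channel; parental CNG-only cells as counterscreen. Cells preloaded 60 min with membrane potential dye plus 100 uM RO 20-1724, then compound 30 min; fluorescence read at 590 nm.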
Tau filament bind = tau filament binding. P10636. recombinant tau filaments, thioflavin S fluorescence, 15 h; filaments grown with octadecylsulfate alongside compound. Potency, µM (doses to about 57.1 µM), for inactives: top-dose activity change, negative = inhibition. 71,000 compounds, 2% hits;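 also: % is scaled to controls: 0 for no effect and ±100 for the full control effect; actives lower thioflavin S fluorescence by blocking filaments or displacing dye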
Target sequence (P10636 whole entry, looked up): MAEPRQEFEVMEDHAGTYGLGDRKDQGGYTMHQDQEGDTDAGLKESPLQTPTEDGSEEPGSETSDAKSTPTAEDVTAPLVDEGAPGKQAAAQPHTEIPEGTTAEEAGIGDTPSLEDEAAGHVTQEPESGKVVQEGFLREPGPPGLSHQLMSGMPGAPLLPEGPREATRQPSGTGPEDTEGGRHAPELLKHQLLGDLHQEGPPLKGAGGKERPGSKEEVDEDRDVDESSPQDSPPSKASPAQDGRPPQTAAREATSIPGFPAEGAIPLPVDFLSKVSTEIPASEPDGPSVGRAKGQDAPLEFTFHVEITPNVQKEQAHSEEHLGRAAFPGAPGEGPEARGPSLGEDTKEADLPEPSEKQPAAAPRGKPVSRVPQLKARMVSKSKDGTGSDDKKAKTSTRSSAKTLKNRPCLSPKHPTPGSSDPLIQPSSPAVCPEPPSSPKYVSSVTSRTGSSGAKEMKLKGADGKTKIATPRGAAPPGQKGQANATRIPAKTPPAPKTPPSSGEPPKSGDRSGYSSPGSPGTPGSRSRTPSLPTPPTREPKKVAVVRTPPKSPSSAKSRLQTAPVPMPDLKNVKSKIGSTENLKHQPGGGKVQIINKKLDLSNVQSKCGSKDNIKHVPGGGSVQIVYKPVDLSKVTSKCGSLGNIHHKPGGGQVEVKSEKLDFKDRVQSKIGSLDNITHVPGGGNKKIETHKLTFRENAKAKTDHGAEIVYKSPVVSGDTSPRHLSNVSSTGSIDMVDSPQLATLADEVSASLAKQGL
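His-tagged recombinant human tau (exons 2, 3 and 10 included), 1 uM, was induced to fibrillize by 30 uM sodium octadecylsulfate with compound present. After 15 h at 37 C, thioflavine S fluorescence (ex 450, em 510 nm) was read.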
Hsp90 Hop PPI = changes Hsp90-Hop TPR2A binding signal, up or down; 71,000 compounds, 0.44% hits; Potency, µM (doses to about 57 µM), for the others: at the highest dose activity change, negative = inhibition; AlphaScreen TPR2A-His6 binding biotin-Hsp90 C-terminal peptide; active = well fitted curve in either direction with a large enough effect; inconclusive = small, poorly fitted or top-dose-only effect, or another doubt; also: % is scaled to controls: 0 for no effect and ±100 for the full control effect
HEK293 cAMP ctrl = raises cAMP in parental HEK293 cells, TSHR agonist counter-screen; parental HEK293 CNG cAMP sensor, membrane potential fluorescence; Potency, µM (titrated, usually from 57.1 µM), inactives show at the highest dose activation, actives largely listed as activators; 73,000 compounds, 2.5% hits; AID 938; also: % of control where 0% means no effect; nearly all actives have a fitted effect of over 55% in size
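Parental HEK 293 cells stably expressing a cAMP-gated CNG channel were loaded with membrane potential dye containing 100 uM RO 20-1724 for 60 min. Compound added for 30 min; depolarization read as fluorescence intensity at 590 nm.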
Pol III holo inh = DNA polymerase III holoenzyme inhibition; 71,000 compounds, 0.25% hits; Potency, µM (top dose mostly 57.1 µM), for the others: at the highest dose activity change, negative = inhibition; reconstituted DNA polymerase III holoenzyme replication, biochemical; also: % is scaled to controls: 0 for no effect and ±100 for the full control effect
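Reconstituted *E. coli* holoenzyme (0.35 nM Pol III, 1 nM beta, 154 nM SSB, 2 nM primase) was preincubated with compound for 15 min at RT. Synthesis on 1.4 nM ssM13Gori ran 35 min, then was stopped with PicoGreen/EDTA and read as dsDNA fluorescence.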
An asterisk follows results filed as active; i = inactive; u = inconclusive; x = not tested or not shown; [ ] = another dose, or the depositor's remark. Only some compounds are listed: those with a hit (about 5.1% of all), similar ones and a draw of the others. Unless noted, calls follow the shape of the dose curve; as a rule, active = well fitted curve in the direction sought with a large enough effect; inconclusive = small, poorly fitted or top-dose-only effect, or another doubt; inactive = no such curve, though single readings can be large; an effect the other way counts as inactive or inconclusive. Potency is read from the fitted curve at half-maximal effect.

SMILES	TSHR agonist	Tau filament bind	Hsp90 Hop PPI	HEK293 cAMP ctrl	Pol III holo inh
CN1C=CC=C/C1=C1\SC(=S)N(C2CCCCC2)C1=O	-25%[11.4 µM]	4µM*	u	-27%[11.4 µM]	-5%[11.4 µM]
O=C1C2C3C=CC(C3=C3CCCCC3)C2C(=O)N1Cc1ccccc1 (stereo not drawn)	x	-11%	11%	21%	0%
Cc1ncc(CSc2nnnn2-c2ccccc2)c(N)n1	3%	-7%	-3%	11%	-9%
N[C@@H](Cn1ccc(=O)n(Cc2ccccc2C(=O)O)c1=O)C(=O)O	4%	u	-1%	1%	-6%
S=C(c1ccc(-c2cc(Cl)ccc2Cl)o1)N1CCOCC1	x	x	x	27%	x
CCCCn1c(SCC(N)=O)nnc1-c1ccco1	8%	-11%	3%	20%	-1%
Cc1ccccc1-c1nnc(-c2ccc(Br)cc2)o1	u	-2%	7%	3.2µM*	-5%
C[C@@H](CSC(=N)N)C(N)=O	-4%[11.4 µM]	-3%[11.4 µM]	-2%[11 µM]	5%[11.4 µM]	-7%[11.4 µM]
CC(N)CN (stereo not drawn)	7%	6%	-1%	4%	1%
CC(=O)N1CC=CC1(C)C(=O)NCC1CC1 (stereo not drawn)	-1%	2%	1%	2%	-1%
COC(=O)c1ccc(OC)c(CSc2nnc(COc3ccc(OC)cc3)o2)c1	u	9%	u	13µM*	8%
O=S1(=O)N[C@H]2CC[C@@H]3NS(=O)(=O)N[C@H]4CC[C@H](N1)N4S(=O)(=O)N23	7%[11.4 µM]	3.2µM*	-3%[11 µM]	4%[11.4 µM]	-7%[11.4 µM]
Cc1cc(C(C)(C)C)cc(CNC2CCCCC2)c1O	3%[11.4 µM]	-21%[11.4 µM]	1%[11 µM]	15%[11.4 µM]	6%[11.4 µM]
CN1CCN(c2ncc3nc(-c4cc(F)cc(F)c4)c(=O)n(C4CC4)c3n2)CC1	-5%	16µM*	u	9%	-8%
O=c1c(-c2cccc(Cl)c2)nc2cncnc2n1-c1ccccc1	u	5%	-5%	u	-5%
O=C(CNCC1CCCO1)Nc1ccc(N2CCCCCC2)cc1 (stereo not drawn)	-20%	32µM*	-16%	-17%	-5%
N#CC1=C(C2CC2)CC(c2ccccc2)C(C#N)=C1N (stereo not drawn)	x	40%	3%	15%	0%
COc1cccc(-c2cc(=O)c3cc(O)ccc3o2)c1	u	32µM*	-1%	u	-14%
COC(=O)[C@@]1(Cc2ccc(F)cc2)[C@H]2c3cc(C(=O)N4CCCC4)n(CCc4ccc(OC)c(Br)c4)c3C[C@H]2CN1C(=O)c1ccccc1	u	20%	-11%	u	-8%
COc1ccc(C(=O)N2c3cc4c(cc3C(C)=CC2(C)C)OCO4)cc1	16µM*	16µM*	-29%	19%	-2%
COc1ccccc1CNc1ncnc2ccc(-c3ccccc3OC)cc12	13µM*	397%	-6%	20%	10%
CN[C@@H]1NC(=O)c2ccccc2N1Cc1ccc(F)cc1	0%[11.4 µM]	0%[11.4 µM]	-3%[11 µM]	1%[11.4 µM]	-7%[11.4 µM]
Cc1ccc(-n2c(C)cc(C(=O)CSc3nncs3)c2C)cc1	u	9%	-7%	25µM*	9%
CCCC(OC(=O)CN1C(=O)COc2ccccc21)C(=O)NC1CCCC1 (stereo not drawn)	u	-6%	0%	0.79µM*	2%
Cc1ccc2c(Cl)cc(Cl)c(OCc3c(C)noc3C)c2n1	u	6%	2%	16µM*	0%
SMILES	TSHR agonist	Tau filament bind	Hsp90 Hop PPI	HEK293 cAMP ctrl	Pol III holo inh
COc1ccc(Cn2nnnc2C(c2cccs2)N2CCN(c3ccccc3)CC2)cc1 (stereo not drawn)	u	4%	-1%	u	-3%
Clc1ccc2c(c1)C1OCCC1C(c1ccco1)N2 (stereo not drawn)	x	25µM*	u	-12%	4%
O=C(c1oc2ccccc2c1CSCc1ccccc1)N1CCN(c2ncccn2)CC1	u	24%	9%	10µM*	u
C[C@@H](C(=O)Nc1ccc2ccccc2c1)[C@@H]1C[C@@]1(C)[C@@H](NC(=O)c1ccncc1Cl)c1ccccc1	10%	-4%	-7%	9%	-3%
CN1CCN(CCCN2c3ccccc3Sc3ccc(S(=O)(=O)N(C)C)cc32)CC1	14%[25.6 µM]	-28%[25.6 µM]	-5%[26 µM]	2%[25.6 µM]	-5%[25.6 µM]
N#CCCN1CCN(Cc2cc(-c3ccccc3)ccc2O)CC1	-8%	7%	-8%	13%	-6%
COc1ccc(-c2noc(CSc3nc(-c4ccccc4)cc(=O)[nH]3)n2)cc1OC	16µM*	i	3%	6%	-22%

Compound activity from PubChem BioAssay.
